# Measurements from PubChem BioAssay (EPA / NIEHS).
# Calls of active or inactive are those of the source. The calls were made as follows: active = hit-call score of the fitted dose curve at least 0.9, where 1 is the maximum; inconclusive = response in the unintended direction; inactive = score below 0.9.
# Test: CPHEA_Stoker_NIS_Cytotoxicity: Cytotoxicity Assessment for CPHEA's Radioactive Iodide Uptake (RAIU) Assay for Sodium/Iodide Symporter (NIS) Inhibition, Stoker and Laws Labs (AID 2283897);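 as to AC50: active means loss of ATP signal versus DMSO meaning cytotoxicity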
# Method: CPHEA_Stoker_NIS is a cell-based, single-readout assay that uses hNIS-HEK293T-EPA, a novel human kidney cell line expressing human NIS, with measurements taken at 2 hours after chemical dosing in a 96-well plate. This radioactive iodide uptake (RAIU) assay is used to identify inhibitors of NIS-mediated iodide uptake. A parallel cytoxicity assay (Cell Titer Glo, Promega) was also run in the same cell line.CPHEA_Stoker_NIS_Cytotoxicity is one of 2 assay components measured from the CPHEA_Stoker_NIS assay. It is designed to make measurements of atp content, a form of viability reporter, as detected with bioluminescence signals by Luciferase-coupled ATP quantitation technology.Data from the assay component CPHEA_Stoker_NIS_Cytotoxicity was analyzed at the endpoint, CPHEA_Stoker_NIS_Cytotoxicity, in the positive analysis fitting direction relative to DMSO as the negative control and baseline of activity. Using a type of viability reporter, measures of ATP content for loss-of-signal activity can be used to understand the viability. To generalize the intended target to other relatable targets, this assay endpoint is annotated to the cell cycle intended target family, where the subfamily is cytotoxicity.
# hNIS-HEK293T-EPA cells were seeded with a MultiFlo FX dispenser (BioTek, Winooski, VT) into ScintiPlate-96 microplates (Perkin Elmer, Waltham, MA) at a density of 4.0x10^4 cells per well in 200uL growth media and incubated for 40 hours before experimentation. On day of the assay, carrier-free 125I (Perkin-Elmer, Waltham, MA; specific activity: 17.4Ci/mg) was diluted with Hanks' balanced salt solution (Sigma, St. Louis, MO) supplemented with 10mM HEPES (uptake buffer; pH 7.4) at 5uCi/mL (288pg 125I/mL uptake buffer; 2.30nM). The assay was initiated by washing cells twice with 200uL uptake buffer using a 96-well Tecan HydroSpeed plate washer (Tecan, Mannedorf, Switzerland). Uptake buffer (59.7uL) was then added back to each well. Chemical samples (350nL at 200X) were administered using the HDR tool as previously described to achieve a 1X chemical/0.5% final DMSO concentration with subsequent addition of 10uL of 125I dilution (final [125I]: 329pM; 2.88pg/well) for a final reaction volume of 70uL/well. Cells were incubated at room temperature for 2 hours and then washed twice with 200uL ice cold uptake buffer. All uptake buffer was aspirated from wells, plates were sealed, and read on a MicroBeta2 plate reader (Perkin Elmer, Waltham, MA) using a detection protocol to measure CPM corresponding to intracellular 125I concentration. Each chemical concentration (0.001, 0.01, 0.1, 1.0, 10, and 100uM) was assayed in triplicate with three independent biological replicate plates (3 sequential cell passages). Additionally, a concentration response of NaClO4 (0.001, 0.01, 0.1, 1.0, 10, and 100uM) served as a positive control inhibition curve on each RAIU assay plate. DMSO control wells were assayed on each plate as a measure of maximum iodide uptake for normalization and determination of intra- and inter-assay variation. (Toxicol In Vitro, 2017, 40:66-78).
Structure (SMILES),AC50,outcome
CC(C)(c1cc(Cl)c(O)c(Cl)c1)c1cc(Cl)c(O)c(Cl)c1,81.3 µM (active),–
CCCCCCCCCCCCCCCC[N+](C)(C)C,–,inactive
O=P(O)(Oc1ccccc1)Oc1ccccc1,–,inactive
CC(Cc1ccc(C(C)(C)C)cc1)CN1C[C@@H](C)O[C@@H](C)C1 (stereo not given in full),–,inactive
O=CNC(N1CCN(C(NC=O)C(Cl)(Cl)Cl)CC1)C(Cl)(Cl)Cl (stereo not given),–,inactive
CC(=O)c1cc2c(cc1C)C(C)(C)C(C)CC2(C)C (stereo not given),–,inactive
O=[N+]([O-])O,–,inactive
O=C(CCl)c1ccccc1,–,inactive
O=C1Nc2ccc(Cl)cc2C(c2ccccc2)=NC1O (stereo not given),–,inactive
Cc1ccc(OP(=O)(Oc2ccc(C)cc2)Oc2ccc(C)cc2)cc1 (tested in a mixture with another compound),–,inactive
